PubChem BioAssay (EPA / NIEHS)
Calls of active or inactive are those of the source. The calls were made as follows: active = hit-call score of the fitted dose curve at least 0.9, where 1 is the maximum; inactive = score below 0.9.

Experiments:
[1] = read-out: Transforming growth factor beta 1 (TGFb1), TGFB1 (gene 7040); experiment: BSK_KF3CT_TGFb1: BioMAP Diversity Plus: KF3CT Assay for Transforming growth factor beta 1 (TGFb1) Biomarker Activity (AID 2283072); conditions: primary human keratinocytes with fibroblasts; actives raise or lower the signal
Procedure, shortened: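 Primary human skin cells (keratinocytes, foreskin fibroblasts) were co-cultured, exposed to test chemical and sampled at 24 h. TGF-b1 levels were measured by ELISA and fitted bidirectionally relative to DMSO.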

[2] = read-out: C-C motif chemokine 2 (Homo sapiens) (UniProt P13500); experiment: BSK_KF3CT_MCP1: BioMAP Diversity Plus: KF3CT Assay for Monocyte Chemoattractant Protein 1 (MCP1/CCL2) Biomarker Activity (AID 2283073); conditions: primary human keratinocytes with fibroblasts; actives raise or lower the signal
Procedure, shortened: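 Human keratinocyte–foreskin fibroblast co-culture; MCP-1 measured by ELISA 24 h after dosing. Bidirectional fit vs DMSO; cytotoxicity tracked by SRB total protein in parallel cultures.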

[3] = read-out: Matrix Metallopeptidase 9 (MMP9), MMP9 (gene 4318); experiment: BSK_KF3CT_MMP9: BioMAP Diversity Plus: KF3CT Assay for Matrix Metallopeptidase 9 (MMP9) Biomarker Activity (AID 2283074); conditions: primary human keratinocytes with fibroblasts; actives raise or lower the signal;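 as to AC50: MMP9 protein level quantified by ELISA in the co-culture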
Procedure, shortened: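 Human keratinocyte/foreskin fibroblast co-culture; compound added; 24 h; MMP-9 by ELISA; bidirectional fit vs DMSO baseline.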

[4] = read-out: urokinase plasminogen activator (uPA), PLAU (gene 5328); experiment: BSK_KF3CT_uPA: BioMAP Diversity Plus: KF3CT Assay for urokinase plasminogen activator (uPA) Biomarker Activity (AID 2283075); conditions: primary human keratinocytes with fibroblasts; actives raise or lower the signal
Procedure, shortened: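 ELISA readout of uPA, analyzed for signal gain or loss relative to DMSO, from a human primary keratinocyte–foreskin fibroblast co-culture measured 24 h after chemical treatment.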

CD40, CD40 (gene 958) [5] = experiment: BSK_LPS_CD40: BioMAP Diversity Plus: LPS Assay for CD40 Biomarker Activity (AID 2283076); conditions: primary human HUVEC with PBMC; actives raise or lower the signal
Procedure, shortened: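 HUVEC plus PBMC co-culture stimulated with LPS; CD40 quantified by ELISA 24 h after compound dosing. Fitting was bidirectional relative to DMSO. SRB staining of parallel cultures flagged overt cytotoxicity.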

[6] = read-out: E-selectin (Homo sapiens) (UniProt P16581); experiment: BSK_LPS_Eselectin: BioMAP Diversity Plus: LPS Assay for Eselectin Biomarker Activity (AID 2283077); conditions: primary human HUVEC with PBMC; actives raise or lower the signal
Procedure, shortened: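 Human umbilical vein endothelial cells co-cultured with PBMC under LPS stimulation; cell-surface E-selectin measured by ELISA 24 h after dosing. Change in either direction versus DMSO, with SRB total-protein staining in parallel cultures for cytotoxicity.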

[7] = read-out: Interleukin-8 (IL8), CXCL8 (gene 3576); experiment: BSK_LPS_IL8: BioMAP Diversity Plus: LPS Assay for Interleukin-8 (IL8) Biomarker Activity (AID 2283078); conditions: primary human HUVEC with PBMC; actives raise or lower the signal
Procedure, shortened: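 Human umbilical vein endothelial cells co-cultured with PBMC, LPS-stimulated, exposed to compound for 24 h. IL-8 quantified by ELISA; fitted in both directions against DMSO, with SRB total-protein staining of parallel cultures for cytotoxicity.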

[8] = BSK_LPS_SRB: Viability Assessment in the BioMAP Diversity Plus: LPS Assay (AID 2283079); conditions: primary human HUVEC with PBMC;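 also: total protein by sulforhodamine B absorbance as a cytotoxicity measure; measured one day after compound addition; fitted in both directions against DMSO so loss or gain of signal counts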
Procedure, shortened: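 Co-culture of human umbilical vein endothelial cells and PBMC, read 24 h after dosing. Total protein by 0.1% SRB staining after 10% TCA fixation, absorbance at 560 nm; bidirectional fit against DMSO.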

[9] = read-out: Interleukin-1 alpha (IL1a), IL1A (gene 3552); experiment: BSK_LPS_IL1a: BioMAP Diversity Plus: LPS Assay for Interleukin-1 alpha (IL1a) Biomarker Activity (AID 2283080); conditions: primary human HUVEC with PBMC; actives raise or lower the signal
Procedure, shortened: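 Human umbilical vein endothelial cells co-cultured with PBMC and stimulated with LPS; IL-1a measured by ELISA 24 h after dosing. Bidirectional fitting against DMSO; cytotoxicity checked by SRB staining in parallel cultures.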

[10] = read-out: Monocyte Chemoattractant Protein-1 (MCP1), CCL2 (gene 6347); experiment: BSK_LPS_MCP1: BioMAP Diversity Plus: LPS Assay for Monocyte Chemoattractant Protein-1 (MCP1) Biomarker Activity (AID 2283081); conditions: primary human HUVEC with PBMC; actives raise or lower the signal
Procedure, shortened: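 Human umbilical vein endothelial cells co-cultured with PBMC, LPS-stimulated; secreted MCP-1 measured by ELISA 24 h after compound addition. Bidirectional curve fitting against DMSO baseline; SRB total-protein staining in parallel cultures for cytotoxicity.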

[11] = BSK_LPS_PGE2: BioMAP Diversity Plus: LPS Assay for Prostaglandin E2 (PGE2) Biomarker Activity (AID 2283082); conditions: primary human HUVEC with PBMC; actives raise or lower the signal
Procedure, shortened: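 LPS-activated HUVEC/PBMC co-culture; cmpd dosed, 24 h; PGE2 by ELISA; bidirectional fit vs DMSO; SRB (0.1%, TCA-fixed, 560 nm) in parallel plates for overt cytotox.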

[12] = read-out: Macrophage colony-stimulating factor (MCSF), CSF1 (gene 1435); experiment: BSK_LPS_MCSF: BioMAP Diversity Plus: LPS Assay for Macrophage colony-stimulating factor (MCSF) Biomarker Activity (AID 2283083); conditions: primary human HUVEC with PBMC; actives raise or lower the signal
Procedure, shortened: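 HUVEC–PBMC co-culture, M-CSF measured by ELISA 24 h after chemical dosing. Fitted in both directions relative to DMSO as negative control; overt cytotoxicity assessed by SRB total-protein staining in parallel cultures.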

[13] = read-out: Tissue Factor, F3 (gene 2152); experiment: BSK_LPS_TissueFactor: BioMAP Diversity Plus: LPS Assay for Tissue Factor Biomarker Activity (AID 2283084); conditions: primary human HUVEC with PBMC; actives raise or lower the signal
Procedure, shortened: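 Human umbilical vein endothelial cells co-cultured with PBMC were dosed with compound. Cell-surface CD142 was measured by ELISA 24 h later. Activity was fitted bidirectionally against DMSO, with SRB total-protein staining in parallel cultures for cytotoxicity.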

[14] = read-out: Tumor necrosis factor (Homo sapiens) (UniProt P01375); experiment: BSK_LPS_TNFa: BioMAP Diversity Plus: LPS Assay for Tumour Necrosis Factor alpha (TNFa) Biomarker Activity (AID 2283085); conditions: primary human HUVEC with PBMC; actives raise or lower the signal
Procedure, shortened: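 Read-out is ELISA of TNFa in primary human endothelial cell–PBMC co-cultures at 24 h after compound. Activity in either direction was fitted against DMSO.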

[15] = read-out: Vascular cell adhesion molecule 1 (VCAM1), VCAM1 (gene 7412); experiment: BSK_LPS_VCAM1: BioMAP Diversity Plus: LPS Assay for Vascular cell adhesion molecule 1 (VCAM1) Biomarker Activity (AID 2283086); conditions: primary human HUVEC with PBMC; actives raise or lower the signal
Procedure, shortened: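 HUVEC + PBMC co-culture, LPS system; compound 24 h; VCAM-1 by ELISA; bidirectional fit vs DMSO control; parallel SRB (0.1%, TCA-fixed, 560 nm) for cytotoxicity.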

CD38, CD38 (gene 952) = experiment: BSK_SAg_CD38: BioMAP Diversity Plus: SAg Assay for CD38 Biomarker Activity (AID 2283087); conditions: primary human HUVEC with PBMC; actives raise or lower the signal
Procedure, shortened: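 Human HUVEC plus PBMC co-culture stimulated with superantigen; CD38 measured by ELISA 24 h after chemical dosing. Fluorescence read-out, bidirectional fit against DMSO; cytotoxicity tracked in parallel by SRB and Alamar Blue.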

CD40, CD40 (gene 958) [16] = experiment: BSK_SAg_CD40: BioMAP Diversity Plus: SAg Assay for CD40 Biomarker Activity (AID 2283088); conditions: primary human HUVEC with PBMC; actives raise or lower the signal
Procedure, shortened: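 HUVEC plus PBMC co-culture, superantigen-activated, with CD40 read by ELISA 24 h after dosing. Curves fitted in both directions against DMSO. Overt cytotoxicity checked by parallel SRB total-protein staining.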

CD69, CD69 (gene 969) = experiment: BSK_SAg_CD69: BioMAP Diversity Plus: SAg Assay for CD69 Biomarker Activity (AID 2283089); conditions: primary human HUVEC with PBMC; actives raise or lower the signal
Procedure, shortened: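 HUVEC co-cultured with PBMC were dosed with chemical, and CD69 was measured by ELISA with fluorescence read-out 24 h later. Bidirectional curve fitting used DMSO as negative control and activity baseline.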

[17] = read-out: Monocyte Chemoattractant Protein-1 (MCP1), CCL2 (gene 6347); experiment: BSK_SAg_MCP1: BioMAP Diversity Plus: SAg Assay for Monocyte Chemoattractant Protein-1 (MCP1) Biomarker Activity (AID 2283090); conditions: primary human HUVEC with PBMC; actives raise or lower the signal
Procedure, shortened: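 MCP-1 levels in the endothelial–PBMC SAg co-culture were quantified by ELISA at 24 h post-dosing; both increases and decreases versus DMSO scored. Cytotoxicity monitored by SRB total protein in parallel cultures.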

[18] = read-out: E-selectin (Homo sapiens) (UniProt P16581); experiment: BSK_SAg_Eselectin: BioMAP Diversity Plus: SAg Assay for Eselectin Biomarker Activity (AID 2283091); conditions: primary human HUVEC with PBMC; actives raise or lower the signal
Procedure, shortened: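 Human umbilical vein endothelial cells co-cultured with peripheral blood mononuclear cells, SAg system. E-selectin is measured by ELISA 24 h after dosing and fitted bidirectionally against DMSO. Cytotoxicity is checked by SRB staining of parallel cultures.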

Measured: AC50

Tumor necrosis factor (Homo sapiens), sequence (P01375 whole entry, looked up): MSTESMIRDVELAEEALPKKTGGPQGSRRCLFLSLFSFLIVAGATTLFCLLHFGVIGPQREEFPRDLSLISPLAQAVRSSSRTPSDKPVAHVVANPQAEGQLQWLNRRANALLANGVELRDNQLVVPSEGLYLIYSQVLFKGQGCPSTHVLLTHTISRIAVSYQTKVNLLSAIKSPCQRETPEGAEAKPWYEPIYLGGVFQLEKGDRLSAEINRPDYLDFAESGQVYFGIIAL
E-selectin (Homo sapiens), sequence (P16581 whole entry, looked up): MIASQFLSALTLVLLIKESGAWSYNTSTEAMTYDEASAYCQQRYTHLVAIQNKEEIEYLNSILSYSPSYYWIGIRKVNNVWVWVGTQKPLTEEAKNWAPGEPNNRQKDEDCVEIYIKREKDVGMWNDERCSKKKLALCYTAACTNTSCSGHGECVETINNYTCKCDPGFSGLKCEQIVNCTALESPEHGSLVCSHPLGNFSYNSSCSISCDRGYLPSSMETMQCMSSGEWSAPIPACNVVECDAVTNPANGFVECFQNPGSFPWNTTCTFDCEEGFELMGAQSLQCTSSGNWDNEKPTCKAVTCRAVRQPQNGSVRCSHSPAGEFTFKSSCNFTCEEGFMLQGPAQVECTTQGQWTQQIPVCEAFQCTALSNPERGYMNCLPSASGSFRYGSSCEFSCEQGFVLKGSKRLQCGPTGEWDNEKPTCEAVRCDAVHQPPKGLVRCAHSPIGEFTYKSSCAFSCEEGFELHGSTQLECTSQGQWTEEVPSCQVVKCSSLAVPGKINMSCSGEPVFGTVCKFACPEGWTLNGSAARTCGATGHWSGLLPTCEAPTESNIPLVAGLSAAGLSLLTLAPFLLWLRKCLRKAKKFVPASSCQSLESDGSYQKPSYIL

N[C@@H](Cc1c[nH]c2ccccc12)C(=O)O
inactive: all assays above

O=C1NC(=O)C(c2ccccc2)(c2ccccc2)N1
inactive: all assays above

COc1ccc(C(=O)Nc2nc3ccccc3c(NCc3ccccc3)c2C#N)cc1
active: CD40, CD40 (gene 958) [5] 3.97 µM | [12] 3.97 µM
not listed: [15]
inactive: all other assays above

CCCCc1nc2cccnc2n1Cc1ccc(-c2ccccc2-c2nnn[nH]2)cc1
active: [3] 26.8 nM
inactive: all other assays above
